What follows are sequences tested on THRa:RXRa (NR concentration 90 nM, RXRa partner concentration 90 nM) (assay: PBM binding z-score (relative to random genomic background probes); higher = stronger binding; sequences stand for … in GC…GCGATTGACAGCGTAGAATGAAGG).
In short: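 Random background probes are the reference for binding z-scores. These scores derive from regression-normalized fluorescence on custom Agilent 4×180K protein-binding microarrays incubated 1 h with ligand-free nuclear receptor dimers. Binding was detected with antibodies against each partner (one per run).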

**Q.** With TCTCGGAGGACACGAAAGGTCAGATCTCGACATC as the sequence, how does the PBM binding z-score read?
**A.** 3.82

**Q.** With CCTCGGAGGACAGAGGGTCAGAGCTGTCCGCTTT as the sequence, how does the PBM binding z-score read?
**A.** 1.69

**Q.** For ATCTCTAGGTAAGACTCAGTTTAGTGAAGAACGC, which PBM binding z-score is on record?
**A.** 0.364

**Q.** ATCGAAAGGTCGAAGGTGAGTATCCCCACCCGAA was tested. Which PBM binding z-score did it give?
**A.** 2.36

**Q.** For AATACAGGGGCATCGTAGGCCAGAGTACGCACAG, which PBM binding z-score is on record?
**A.** 2.47

**Q.** How did the PBM binding z-score turn out when CGTCCAAGGTCAAGTTCAGTGAAAGAGACTCGAA was run?
**A.** 3.99

**Q.** CGTCCAAGGCCAGCAGGTCAGTGAAAGCGACGTG was tested. Which PBM binding z-score did it give?
**A.** 1.3

**Q.** With GATACAGGGTCAAGGCTAGAGTACGCGTATTGAT as the sequence, how does the PBM binding z-score read?
**A.** 3.52

**Q.** TGTCTAAGTTCAAAGGTAACGTAAGTATCCACAC was tested. Which PBM binding z-score did it give?
**A.** 3.44

**Q.** Which PBM binding z-score does the source give for TCAGACAGGTGAATGTAACTCAGGTACGCAGTCG here?
**A.** 0.274

**Q.** How did the PBM binding z-score turn out when TGAATGAGGGTATAAGATCAGGGAACGTTGCAAA was run?
**A.** 0.461

**Q.** For CCTATCAGTTGACCATAAGGGCAACCGAAGCTCG, which PBM binding z-score is on record?
**A.** 1.98

**Q.** With CCTTACGGGTCACTGACACGTTATAGCATTTGGA as the sequence, how does the PBM binding z-score read?
**A.** 2.5

**Q.** Which PBM binding z-score does the source give for CCAGACAGGTGAGAAGATAACTCAGCCTCGATTA here?
**A.** -0.0838

**Q.** Which PBM binding z-score does the source give for CAAACTAGGTCACCAAAGGTCAAAGTCGAATGAC here?
**A.** 5.17

**Q.** Which PBM binding z-score does the source give for CAGCCTAGGTCAGGGCCGGTATAGGAGGAACGTT here?
**A.** 1.88

**Q.** Which PBM binding z-score does the source give for AGAATGAGGTTATACGTAGATCAGGCAAGAAAGT here?
**A.** 2.26

**Q.** GCAGACAGGTGAAACGCATGTAACTCAGGGTGGC was tested. Which PBM binding z-score did it give?
**A.** 0.0674

**Q.** Which PBM binding z-score does the source give for TCTATTAGTTGATTAGGGCACCCGAAACAGCGGA here?
**A.** 0.654

**Q.** AGTCAACGTTCATCTAGGTAACGTAAGATATGCT was tested. Which PBM binding z-score did it give?
**A.** 0.649

**Q.** How did the PBM binding z-score turn out when GCTTGAAGATCAAGGTTAAGAAAGACTAAGCTAA was run?
**A.** 1.02

**Q.** For AGAATGACGTTATTAAGATCAGGGAATTGCGGTC, which PBM binding z-score is on record?
**A.** -0.42

Source: the supplement of paper PMC6555819
